Measured values published in PubChem BioAssay AID651946 (Broad Institute, 2012).
Potency and affinity values are given separately. Activity calls are given as the source filed them.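 The calls were made as follows: active = toxic compound whose fitted half-effect dose of signal loss is at most twice its top tested dose; inconclusive = flat fit losing 30 to 70% signal, or poor fit; inactive = the rest.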

Assay: HeLa cell viability loss – plate reader, dry powder, cytotoxicity control, dose response (AID 651946)
Conditions: ATP luminescence (CellTiter-Glo), 48 h; series mostly up to 26 µM; activity change, negative = cytotoxicity: at the top concentration

| SMILES | activity change, negative = cytotoxicity |
| --- | --- |
| Clc1ccc(-c2nnc(SCc3ccccc3)o2)cc1 | 9.97% (inactive) |
| c1ccc(CSc2nnc(-c3ccccc3)o2)cc1 | -8.64% (inactive) |
| COc1ccc(CSc2nnc(-c3ccccc3)o2)cc1 | -12.5% (inactive) |
